For 5 compounds, composite z-score and z-score results are on record in PubChem BioAssay.

Active and inactive are the calls of the source.

Assay [1] is described as follows: small molecules captured by biotinylated probe aFSTL3 – biochemical, small-molecule microarray, fluorescence 635/667, stem cell growth factor project, primary screen (AID 1064).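 Also: measures binding of the biotinylated anti-FSTL3 antibody to printed compounds.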 The settings on record: higher = more signal.
The nature of assay [2]: binders from COS7 lysate, DM2A8 probe, primary screen, torsin A project, cell lysate, small-molecule microarray, fluorescence 635/667 (AID 1065). Conditions: higher = more signal, COS7 lysate expressing mutant human TOR1A.
The nature of assay [3]: small molecules captured by biotinylated probe aFGF2 – biochemical, small-molecule microarray, fluorescence 635/667, stem cell growth factor project, primary screen (AID 1067).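 Also: measures binding of biotinylated aFGF2 protein to printed compounds on slides; z-score merges feature fluorescence and signal-to-noise across triplicate slides.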 The settings on record: higher = more signal.
A short description of assay [4]: small molecules captured by biotinylated probe aFGF10 – biochemical, small-molecule microarray, fluorescence 635/667, stem cell growth factor project, primary screen (AID 1071).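 Also: score merges 667 nm spot intensity and signal to noise from triplicate slides.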 The settings on record: higher = more signal.
In assay [5] the target is Neurogenic locus notch homolog protein 2 (Homo sapiens) (UniProt Q04721). Description: small molecules binding Notch2 protein – biochemical, small-molecule microarray, 635 nm fluorescence, stem cell growth factors, primary screen (AID 1073). Conditions: higher = more signal.
Neurogenic locus notch homolog protein 2 (Homo sapiens), sequence (Q04721 whole entry, looked up, canonical isoform): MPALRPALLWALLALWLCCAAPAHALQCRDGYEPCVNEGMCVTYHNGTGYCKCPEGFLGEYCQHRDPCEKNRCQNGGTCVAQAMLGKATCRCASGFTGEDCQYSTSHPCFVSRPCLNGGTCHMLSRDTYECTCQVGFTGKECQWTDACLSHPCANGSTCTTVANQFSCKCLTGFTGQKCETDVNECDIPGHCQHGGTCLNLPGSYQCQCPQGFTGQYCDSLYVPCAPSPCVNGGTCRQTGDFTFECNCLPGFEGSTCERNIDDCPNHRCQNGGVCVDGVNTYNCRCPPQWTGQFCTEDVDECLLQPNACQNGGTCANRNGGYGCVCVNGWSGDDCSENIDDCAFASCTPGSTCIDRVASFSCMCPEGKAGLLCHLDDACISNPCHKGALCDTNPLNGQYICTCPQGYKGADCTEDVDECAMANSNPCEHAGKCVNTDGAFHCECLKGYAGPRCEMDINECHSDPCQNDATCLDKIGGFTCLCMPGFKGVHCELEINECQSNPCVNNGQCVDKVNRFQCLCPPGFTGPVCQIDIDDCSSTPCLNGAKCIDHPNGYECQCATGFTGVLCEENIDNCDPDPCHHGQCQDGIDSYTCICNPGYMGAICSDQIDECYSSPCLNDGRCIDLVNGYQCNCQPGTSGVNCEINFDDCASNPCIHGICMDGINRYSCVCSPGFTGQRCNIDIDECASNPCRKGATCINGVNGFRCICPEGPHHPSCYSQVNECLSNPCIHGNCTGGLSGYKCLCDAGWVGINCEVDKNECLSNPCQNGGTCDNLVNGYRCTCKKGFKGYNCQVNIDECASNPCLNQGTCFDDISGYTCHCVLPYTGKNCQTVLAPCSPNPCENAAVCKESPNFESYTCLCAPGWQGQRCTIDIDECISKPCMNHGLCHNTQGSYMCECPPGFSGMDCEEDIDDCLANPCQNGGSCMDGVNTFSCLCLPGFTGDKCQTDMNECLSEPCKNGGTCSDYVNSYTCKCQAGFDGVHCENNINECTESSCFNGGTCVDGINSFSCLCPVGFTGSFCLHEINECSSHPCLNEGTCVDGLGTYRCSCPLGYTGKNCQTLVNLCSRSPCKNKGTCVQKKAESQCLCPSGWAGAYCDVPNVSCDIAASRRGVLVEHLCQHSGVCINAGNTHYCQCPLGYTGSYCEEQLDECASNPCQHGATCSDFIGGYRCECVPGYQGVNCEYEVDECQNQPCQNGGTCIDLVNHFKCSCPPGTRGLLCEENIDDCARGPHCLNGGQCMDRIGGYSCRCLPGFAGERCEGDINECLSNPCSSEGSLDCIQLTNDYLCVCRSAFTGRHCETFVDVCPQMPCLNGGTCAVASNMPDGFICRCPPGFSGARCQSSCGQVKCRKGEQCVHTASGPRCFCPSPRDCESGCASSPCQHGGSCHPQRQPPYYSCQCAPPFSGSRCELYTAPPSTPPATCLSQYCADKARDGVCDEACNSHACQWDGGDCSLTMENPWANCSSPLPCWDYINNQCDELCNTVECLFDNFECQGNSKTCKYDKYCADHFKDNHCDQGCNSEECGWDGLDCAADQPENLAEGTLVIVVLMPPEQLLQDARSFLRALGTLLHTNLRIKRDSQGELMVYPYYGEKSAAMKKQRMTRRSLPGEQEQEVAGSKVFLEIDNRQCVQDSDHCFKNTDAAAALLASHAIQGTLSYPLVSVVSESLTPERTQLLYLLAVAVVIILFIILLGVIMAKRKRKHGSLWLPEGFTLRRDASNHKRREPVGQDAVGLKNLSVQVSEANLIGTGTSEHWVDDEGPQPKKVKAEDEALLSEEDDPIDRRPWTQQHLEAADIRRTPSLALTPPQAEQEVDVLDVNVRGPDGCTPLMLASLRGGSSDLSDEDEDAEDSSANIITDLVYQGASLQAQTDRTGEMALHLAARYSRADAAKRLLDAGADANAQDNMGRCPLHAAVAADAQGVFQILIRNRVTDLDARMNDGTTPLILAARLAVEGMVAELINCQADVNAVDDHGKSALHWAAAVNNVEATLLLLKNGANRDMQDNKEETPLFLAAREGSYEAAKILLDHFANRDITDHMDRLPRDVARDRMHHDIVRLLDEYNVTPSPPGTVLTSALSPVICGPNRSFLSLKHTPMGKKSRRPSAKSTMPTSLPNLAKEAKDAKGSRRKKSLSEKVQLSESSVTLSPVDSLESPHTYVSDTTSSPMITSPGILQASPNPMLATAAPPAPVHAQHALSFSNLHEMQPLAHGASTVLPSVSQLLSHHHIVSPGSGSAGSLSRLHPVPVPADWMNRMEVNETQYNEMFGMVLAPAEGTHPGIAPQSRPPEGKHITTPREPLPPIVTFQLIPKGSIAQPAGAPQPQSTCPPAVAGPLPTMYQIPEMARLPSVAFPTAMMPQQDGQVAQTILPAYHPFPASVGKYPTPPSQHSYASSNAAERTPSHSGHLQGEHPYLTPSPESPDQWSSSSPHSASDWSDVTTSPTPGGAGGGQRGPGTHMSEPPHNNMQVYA
Assay [6] concerns the target Pro-neuregulin-1, membrane-bound isoform (Homo sapiens) (UniProt Q02297). Description: small molecules binding neuregulin-1 protein – biochemical, small-molecule microarray, fluorescence 635/667, psychiatric disease protein project, primary screen (AID 1075).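 Also: score combines 667 nm spot fluorescence with signal to noise.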 The settings on record: NRG1 binding, 635 nm fluorescence, higher = more signal.
The subject of assay [7] is Neuregulin-1 EGF-like domain. Description: small molecules binding NRG1 EGF domain – biochemical, small-molecule microarray, 635 nm fluorescence, primary screen (AID 1081).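 Also: binding of the protein to compounds printed on small-molecule microarray slides.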 The settings on record: higher = more signal.
Assay [8] can be described thus: FRG1 expression reporter modulators in myotubes – cell-based, C2C12 myotubes, firefly/Renilla luciferase, luminescence, FRG1 inhibition for FSHD, primary screen (AID 1084). The settings on record: FRG1 promoter luciferase, higher = more signal, called active from +8 up or from −8 down.
The nature of assay [9]: small molecules captured by biotinylated probe aFST – biochemical, small-molecule microarray, fluorescence 635/667, stem cell growth factor project, primary screen (AID 1086).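 Also: score merges 667 nm fluorescence with signal-to-noise of each printed compound spot.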 The settings on record: higher = more signal.
Assay [10] can be described thus: binders of probe aHhip on microarray, primary screen, stem cell growth factor project, biochemical, small-molecule microarray, fluorescence 635/667 (AID 1087).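 Also: score merges spot fluorescence at 667nm with spot signal to noise ratio.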 The settings on record: higher = more signal.
In assay [11] the test system is PRMT1 (protein arginine N-methyltransferase 1). Description: small molecules binding arginine methyltransferase PRMT1 – biochemical, small-molecule microarray, 635 nm fluorescence, primary screen (AID 1088).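 Also: binding of Prmt1 protein to compounds spotted on small-molecule microarray slides.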 Conditions: higher = more signal.
Assay [12] is described as follows: growth effects on S. cerevisiae YJM789 – YJM789 clinical isolate, OD600, 24 h, basal, primary screen (AID 1089).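 Also: growth of clinical yeast isolate S. cerevisiae YJM 789 seeded 1000 cells per well; test concentration not given here.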 The settings on record: higher = more signal, called active from +8 up or from −8 down.
Assay [13] in a line: S. pombe growth modifiers, basal conditions – strain 972, OD600, 24 h, no modulator, primary screen (AID 1090).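 Also: basal condition with compound alone and no growth modifier present; test concentration not given here.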 Conditions: S. pombe 972 growth, higher = more signal, called active from +8 up or from −8 down.
Assay [14] is described as follows: budding yeast growth modifiers under rapamycin – strain BY4716, OD600, 96 h, primary screen (AID 1091). Also: test concentration not given here. The settings on record: S. cerevisiae BY4716 + rapamycin, higher = more signal, called active from +8 up or from −8 down.
Assay [15] concerns the target Torsin-1A-interacting protein 2 (Homo sapiens) (UniProt Q8NFQ8). The assay is described as follows: small molecules binding lysate-expressed LULL1 – cell lysate, human LULL1 lysate, 635/667 nm fluorescence, primary screen (AID 1092).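 Also: probe is lysate of COS7 cells overexpressing human LULL1; score merges per-feature 667 nm fluorescence with signal-to-noise.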 Conditions: small-molecule microarray, hLULL1 lysate binding, 635 nm fluorescence; higher = more signal.
A short description of assay [16]: optical density change of DRC41 E. coli – strain DRC41, OD650, 24 h, E. coli filamentation project, primary screen (AID 1093).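 Also: MC1000 strain lacking acrAB efflux and sulA so SOS filamentation is blocked; test concentration not given here.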 Conditions: E. coli DRC41 growth, higher = more signal, called active from +8 up or from −8 down.
Assay [17] can be described thus: probe aLefty2 binding to arrayed compounds – biochemical, biotinylated probe, 635/667 nm fluorescence, primary screen (AID 1094).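 Also: score merges spot fluorescence near 667 nm with spot signal-to-noise ratio.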 Conditions: small-molecule microarray, higher = more signal.
The subject of assay [18] is Noggin (protein binding on small-molecule microarray). The assay is described as follows: small molecules binding Noggin protein – biochemical, 635/667 nm fluorescence, primary screen (AID 1095).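 Also: score merges 667 nm feature fluorescence with signal to noise over triplicate slides.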 Conditions: 635 nm fluorescence, higher = more signal.
In assay [19] the target is Neurogenic locus notch homolog protein 3 (Homo sapiens) (UniProt Q9UM47). The assay is described as follows: small molecules binding NOTCH3 protein – biochemical, 635/667 nm fluorescence, primary screen (AID 1096). Conditions: small-molecule microarray, 635 nm fluorescence, higher = more signal.
Assay [20] can be described thus: probe aEGFR binding to arrayed compounds – biochemical, biotinylated probe, 635/667 nm fluorescence, primary screen (AID 1097).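 Also: probe is a biotinylated anti-EGFR antibody binding compounds printed on slides; score combines fluorescence near 667 nm and signal to noise of each spot.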 Conditions: small-molecule microarray, higher = more signal.

Torsin-1A-interacting protein 2 (Homo sapiens), sequence (Q8NFQ8 whole entry, looked up): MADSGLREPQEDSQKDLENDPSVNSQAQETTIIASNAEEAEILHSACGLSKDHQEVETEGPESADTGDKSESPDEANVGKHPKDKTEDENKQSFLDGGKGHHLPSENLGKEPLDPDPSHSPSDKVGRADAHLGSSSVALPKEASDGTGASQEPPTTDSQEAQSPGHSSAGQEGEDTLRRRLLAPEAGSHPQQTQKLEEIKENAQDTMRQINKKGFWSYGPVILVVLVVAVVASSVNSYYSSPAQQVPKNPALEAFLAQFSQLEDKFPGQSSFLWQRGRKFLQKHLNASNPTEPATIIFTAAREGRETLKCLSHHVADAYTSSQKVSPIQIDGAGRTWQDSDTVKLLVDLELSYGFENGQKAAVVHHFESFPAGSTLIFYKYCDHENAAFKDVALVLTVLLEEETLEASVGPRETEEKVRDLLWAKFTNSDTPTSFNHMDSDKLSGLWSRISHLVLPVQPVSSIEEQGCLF
Pro-neuregulin-1, membrane-bound isoform (Homo sapiens), sequence (Q02297 whole entry, looked up, the tested form may be a part, canonical isoform): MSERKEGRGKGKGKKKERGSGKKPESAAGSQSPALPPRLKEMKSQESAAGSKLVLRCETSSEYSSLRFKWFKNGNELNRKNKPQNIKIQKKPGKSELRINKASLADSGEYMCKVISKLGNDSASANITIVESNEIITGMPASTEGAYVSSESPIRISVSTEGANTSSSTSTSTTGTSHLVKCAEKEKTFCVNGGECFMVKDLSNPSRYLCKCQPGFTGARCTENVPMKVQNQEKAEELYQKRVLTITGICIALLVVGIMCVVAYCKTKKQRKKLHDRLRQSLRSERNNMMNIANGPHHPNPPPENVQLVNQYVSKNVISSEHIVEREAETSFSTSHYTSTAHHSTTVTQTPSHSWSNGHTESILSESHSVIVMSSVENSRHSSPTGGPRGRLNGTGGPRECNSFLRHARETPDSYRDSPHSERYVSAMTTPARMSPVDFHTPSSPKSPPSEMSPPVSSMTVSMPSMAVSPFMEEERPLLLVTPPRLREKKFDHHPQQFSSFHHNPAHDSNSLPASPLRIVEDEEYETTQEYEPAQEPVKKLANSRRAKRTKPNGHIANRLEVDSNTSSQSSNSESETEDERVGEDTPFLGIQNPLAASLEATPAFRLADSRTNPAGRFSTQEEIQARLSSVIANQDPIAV

For the compound `COCCCNC(=O)[C@@H]1c2ccccc2C(=O)N(Cc2cc(C(F)(F)F)cc(C(F)(F)F)c2)[C@H]1c1ccc(CO)cc1`, the composite z-score is -0.468 in assay [1]; 0.668 in assay [2]; -0.182 in [3]; -0.568 in assay [4]; -0.0254 in [5]; 0.686 in [6]. Moreover, the composite z-score is 0.887 in assay [7]; 1.49 in assay [9]; -0.34 in assay [10]; -0.217 in [11]; 0.928 in [15]; -0.164 in assay [17]. Moreover, the composite z-score in [18] was -0.441; in assay [19], -0.305; in [20], 0.45. Further, the z-score is 0.309 (inactive) in assay [8]; 0.109 (inactive) in assay [12]; 0.144 (inactive) in assay [13]; -0.405 (inactive) in assay [14]; 0.329 (inactive) in [16].

With `CCCCCCCCCCC(O)C1C=CC2C(=O)N(C)C(=O)C2N1N1CCCCC1` (stereo not given), the composite z-score was 0.449 in assay [1]; -0.346 in assay [2]; -0.213 in assay [3]; -1.1 in assay [4]; -1.96 in [5]; 0.252 in assay [6]. In addition, the composite z-score in assay [7] was -0.413; in [9], -0.744; in assay [10] it was -0.0423; in [11], -0.804; in [15], 1.64; in [17], -0.118. Besides, the composite z-score is -1.9 in assay [18], -1.14 in assay [19] and -0.368 in assay [20]. The z-score in assay [8] is -0.635 (inactive); in assay [12], 1.16 (inactive); in assay [13] it was -2.31 (inactive); in assay [14], 2.18 (inactive); in assay [16], -1.6 (inactive).

`CO[C@H]1O[C@H](CO)[C@@H](OC(=O)Nc2ccc(C(F)(F)F)cc2)[C@H](OC(=O)Nc2ccccc2-c2ccccc2)[C@H]1OC(=O)Nc1ccccc1-c1ccccc1`: the composite z-score in assay [1] was -0.288; in assay [2] it was 1.16; in assay [3], 0.0276; in assay [4], 0.988; in assay [5], 1.04; in assay [6], 0.802. In addition, the composite z-score in assay [7] was 1.36; in [9] it was 0.997; in assay [10], -0.0645; in assay [11], 1.54; in assay [15], 3.29; in [17] it was 0.0079. Besides, the composite z-score in assay [18] is 1.21; in assay [19], 1.06; in assay [20] it was 0.0108. Besides, the z-score in assay [8] was 2.53 (inactive); in assay [12], 1.32 (inactive); in assay [13], 2.36 (inactive); in [14], 29.9 (active); in assay [16], 0.0918 (inactive).

For `CC(=O)c1ccc(C(O)C2C=CC3C(=O)N(C)C(=O)C3N2NC(=O)OC(C)(C)C)cc1` (stereo not given), the composite z-score in [1] amounted to 0.301; in [2], 0.169; in assay [3] it was 0.152; in assay [4] it was 1.13; in assay [5] it was 1.61; in [6] it was 2.11. For the same compound, the composite z-score is 1.35 in assay [7]; 0.948 in assay [9]; -0.154 in assay [10]; 1.54 in assay [11]; 3.47 in [15]; 0.236 in assay [17]. For the same compound, the values for the composite z-score in [18], in assay [19] and in assay [20] were -0.465, 1.11 and 0.357, respectively. Besides, the z-score in assay [8] is 0.929 (inactive); in [12], 0.269 (inactive); in [13], 1.08 (inactive); in assay [14], 1.59 (inactive); in [16] it was -1.24 (inactive).

Turning to `C=CCOC(=O)[C@@H]1[C@H]2C(=O)O[C@H](c3ccccc3)[C@H](c3ccccc3)N2[C@H](c2ccc(OCCOC(=O)[C@H]3C[C@H]4C(=O)NCC(=O)N4[C@H]3c3ccc(O)cc3)cc2)[C@@]12C(=O)Nc1ccc(I)cc12`, the composite z-score in [1] is -0.223; in assay [2], 0.826; in [3], -0.0834; in assay [4] it was 0.22; in [5], 0.948; in assay [6], 0.675. The composite z-score in [7] is 0.86; in [9] it was 0.377; in assay [10] it was -0.54; in [11], 1.53; in [15], 2.08; in assay [17] it was -0.162. Moreover, the composite z-score amounted to 1.59 in [18], 1.15 in assay [19] and 0.0026 in [20]. For the same compound, the z-score was 1.2 (inactive) in [8]; 1.22 (inactive) in assay [12]; 0.761 (inactive) in [13]; 4.27 (inactive) in assay [14]; -0.615 (inactive) in assay [16].
